# According to PubChem BioAssay (NCI):
# About 83,000 compounds went through this panel and 20% of them were active in at least one assay; those are over-represented in the sample as a whole.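 Percent growth is the endpoint: 0 to 100 indicates growth inhibition (40 means 60% inhibition), 0 means no net growth, and negative values indicate cell death.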 Values without a mark were called inactive. Calls of active or inactive are those of the source.
# Test system: NCI-H23 lung
# Test: NCI-60 one-dose screen, 48 h (100 = growth as untreated, 0 = no growth, -100 = all killed)
# Details: 10 µM
# Method: Growth inhibition of the NCI-H23 human Non-Small Cell Lung tumor cell line is measured as a screen for anti-cancer activity. Cells are grown in 96 well plates and exposed to the test compound for 48 hours. Compounds are tested at a single concentration, which is 10^-5 M for most compounds. The reported endpoint is percent growth (GI% or GIPRCNT), where numbers from 0 - 100% represent growth inhibition, and numbers from -100% - 0 represent cell death. For example, a value of 40 represents 60% growth inhibition. A value of 0 means no net growth occurred over the course of the experiment. A value of -40 indicates 40% of cells at the beginning of the experiment died by the end of the experiment. A value of -100 means all cells are dead at the end of the experiment.
# NCI-60 Human Tumor Cell Lines Screen was performed using the standard one-dose NCI protocol, which is described in more detail at https://dtp.cancer.gov/discovery_development/nci-60/default.htm.
# Compounds with GIPRCNT values below 10 were considered active. Activity score was based on GIPRCNT using the following formula: […]
# Score is 0 for GIPRCNT values of 100 or above, 50 for GIPRCNT values of 0, and 100 for GIPRCNT values of -100.
row,SMILES,growth
1,CCC(C)(C)C1CCC(O)CC1 (stereo not given),91%
2,O=C(NN=C1CCCCC1)C(=O)NN=C1CCCCC1,105%
3,Cc1cc(N)c(S(=O)(=O)O)c(N)c1,97%
4,O=[N+]([O-])c1ccc(O)c(S(=O)(=O)O)c1,103%
5,NNc1ccccc1C(=O)O,111%
6,O=C1C=C(Nc2ccc([N+](=O)[O-])cc2)c2ccccc2C1=O,30.1%
7,CCC/C=C(/C(C)=O)C(=O)OCC,107%
8,O=C(NCc1ccco1)Nc1c(Cl)cc(Cl)cc1Cl,104%
9,CC(C)(O)C#CC#CC(C)(C)O,88.9%
10,O=C(Cc1nc2ccc([N+](=O)[O-])cc2nc1CC(=O)c1cccnc1)c1cccnc1,52.7%
11,CC1(O)OC(COc2ccc(Cl)cc2)COC1O (stereo not given),102%
12,CCOc1ccc(/C=N/N=C(N)N)cc1OCC,92%
13,CCCCCCCCO,97.5%
14,Cc1ccncc1C(N)=O,119%
15,N/N=C(/Cc1ccccc1)NNC(N)=S,99%
16,CCOC(=O)C1=C(C)NC(=O)NC1c1cccs1 (stereo not given),98.4%
17,O=C(Nc1cc(-c2ccccc2)[nH]n1)c1ccc(Cl)cc1,87.8%
18,CN(C)c1nc2c([nH]1)c(=O)n(C)c(=O)n2C,99.8%
19,CCCC1(c2ccccc2)NC(=O)NC1=O (stereo not given),110%
20,COc1ccc(Oc2c(I)cc(CC(NC(C)=O)C(=O)O)cc2I)cc1 (stereo not given),61.9%

row,SMILES,growth
1,OC1CCCc2ccccc21 (stereo not given),104%
2,CCCOC(=O)C(O)c1ccccc1 (stereo not given),106%
3,c1csc(-c2cc(-c3cc(-c4cccs4)[nH]n3)n[nH]2)c1,91%
4,CC(=O)c1sc2c(c1OC(=O)c1ccc(Cl)cc1Cl)c(=O)n(-c1ccccc1)c(=S)n2-c1ccccc1,23.9%
5,COc1ccc(C2OC(N)=C(O)C2=O)cc1OC (stereo not given),102%
6,Cc1cc2nc(CC(=O)c3ccccc3)c(=O)[nH]c2cc1C,84%
7,O=C(O)CCCC(=O)O,95.3%
8,O=C1OC(=O)C2C1C1(Cl)C(Cl)=C(Cl)C2(Cl)C2C(=O)OC(=O)C21 (stereo not given),101%
9,C/C(O)=C(\C=N\C(N)=S)C(=O)Nc1ccccc1,94.5%
10,CCCCC(O)c1ccccc1 (stereo not given),96.5%
11,O=C(O)CCC(=O)OC(C1CO1)C(OC(=O)CCC(=O)O)C1CO1 (stereo not given),102%
12,CCS(=O)(=O)CCCl,101%
13,O=C(O)CSCSCC(=O)O,99.8%
14,CCOC(=O)c1[nH]c(C)c(C(C)=O)c1C,94.2%
15,O=S(=O)(Cc1ccccc1)c1ccccc1,105%
16,CC1CCC(C(=O)O)N1 (stereo not given),89.2%
17,Cn1cnc2nc(Cl)nc(Cl)c21,40.6%
18,CC(=O)OC1CC2C(C)(C)OC3CC(=O)OCC32C2CCC3(C)C(=CCC3c3ccoc3)C12C (stereo not given),108%
19,CCN(CC)c1ccc2nc3ccc(=[N+](CC)CC)cc-3oc2c1,-46.2% (active)
20,O=S(=O)(O)C(Nc1ccccc1)c1ccccc1 (stereo not given),103%
